Only some compounds are listed: those with a hit (about 3% of all), similar ones and a draw of the others.
NLRP3 yeast inh = NALP3 inhibition in yeast. Yeast reconstituted NLRP3/ASC/caspase-1, beta-gal luminescence, 24 h. inhibition, % at 10 µM. 330,000 tested, 0.39% active. AID 2825;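 active = inhibition of 50% or more; inactive = inhibition below 50%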;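 note: plate controls were induced DMSO wells for no effect and uninduced yeast grown without galactose for full effect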
Mot1-301 SUMO = inhibitors of SUMOylation pathway: yeast Mot1-301 growth rescue | S. cerevisiae Mot1-301 growth rescue, ATP luminescence, 38.5C; percent above DMSO median, 100 means doubled | growth rescue, % at 18.8 µM | 320,000 tested, 1% active;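 active = every valid replicate shows activation above 250% relative to neutral control wells; inactive = the rest, any valid replicate at or below 250%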;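 note: OY570 slx delta 5 strain wells were the positive control but not used for scaling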
CHT allo act = allosteric activators of human choline transporter CHT. CHT-expressing cells, membrane potential dye, choline EC20; stronger effect = higher value; LV-AA mutant CHT in HEK293 cells. B-score at 10 µM. 310,000 tested, 0.49% active. AID 488977;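 active = initial fluorescence not abnormally high and integrated response B-score, plate-corrected, over 3 SD above library mean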
Target sequence (Q9GZV3 whole entry, looked up): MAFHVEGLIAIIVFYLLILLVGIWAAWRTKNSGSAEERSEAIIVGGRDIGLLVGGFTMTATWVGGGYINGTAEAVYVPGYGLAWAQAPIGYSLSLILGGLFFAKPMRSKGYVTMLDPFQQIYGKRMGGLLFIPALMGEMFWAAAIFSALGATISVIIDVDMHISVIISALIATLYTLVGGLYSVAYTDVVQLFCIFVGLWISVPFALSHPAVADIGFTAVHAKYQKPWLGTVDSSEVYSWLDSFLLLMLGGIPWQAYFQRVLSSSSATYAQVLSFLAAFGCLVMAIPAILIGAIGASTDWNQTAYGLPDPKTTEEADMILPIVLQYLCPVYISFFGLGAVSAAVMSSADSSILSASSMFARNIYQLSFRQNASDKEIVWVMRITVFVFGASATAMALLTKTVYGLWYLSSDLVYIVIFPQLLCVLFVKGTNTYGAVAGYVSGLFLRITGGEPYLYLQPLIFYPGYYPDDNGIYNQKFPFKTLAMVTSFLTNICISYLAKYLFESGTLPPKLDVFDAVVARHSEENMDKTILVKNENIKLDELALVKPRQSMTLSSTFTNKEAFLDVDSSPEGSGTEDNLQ
Bfl-1 A1 inh = inhibitors of the anti-apoptotic protein A1, read as caspase activation. MEF A1-2A-BIM cells, Caspase-Glo 3/7 luminescence, 3 h; percent of clofoctol response, vehicle zero. caspase activation, % (concentration not given with the values). 330,000 tested, 0.066% active;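 active = over half of replicate activation scores above 10%, or exactly half above 10 with the replicate mean above 10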
CHT inh = human CHT choline transport inhibition | Q9GZV3 | 310,000 tested, 0.86% active | CHT-expressing cells, membrane potential dye, choline response; stronger effect = lower value | B-score at 10 µM;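 active = B-score over 3 SD under the library average, and starting fluorescence ratio not unusually high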;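 note: choline stimulus applied at its EC90 after an EC20 pre-addition; B-score computed on integrated fluorescence ratio after choline addition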
NALP1 inh = blocks the NALP1 inflammasome reconstituted in yeast. inhibition, % at 10 µM. AID 2071. S. cerevisiae NALP1/ASC/caspase-1 growth, X-gal OD620, 72 h. 280,000 tested, 0.61% active; in the data active = inhibition mostly above about 24%, no sharp cut-off; inactive = mostly below about 32%
* hit, by the source's call; i = inactive; nt = no result shown.

SMILES	NLRP3 yeast inh	Mot1-301 SUMO	CHT allo act	Bfl-1 A1 inh	CHT inh	NALP1 inh
COc1ccc(/C=C/C(=O)NCCSCc2ccco2)cc1OC	10	-6	i	0	i	39*
O=C1C=CC(=O)N1Cc1ccccc1	10	-14	i	-1	i	5
OCCCNc1c2ccccc2nc2ccccc12	2	16	i	0	i	5
CCC1(c2ccc(F)cc2)NC(=O)N(CC(=O)NCc2ccccc2Cl)C1=O (centres undefined)	6	-20	i	0	i	13
COc1ccc(CCNC(=O)c2ccc(OCC(=O)N3CCOCC3)c(OC)c2)cc1OC	6	-13	i	0	i	30*
O=c1c2ccccc2sn1-c1cc(S(=O)(=O)N2CCOCC2)ccc1N1CCCC1	5	-6	i	-2	i	-8
Cc1cccc(C(=O)N(CC(=O)Nc2sc(C)c(C)c2C(N)=O)C2CCCC2)c1	14	25	i	-1	i	0
COc1ccc(N2C(=O)CC(N(C)CCc3ccc(OC)c(OC)c3)C2=O)cc1 (centres undefined)	20	-10	i	0	i	41*
O=C(O)CCCN1C(=O)/C(=C\c2ccccc2OCc2ccccc2)SC1=S	2	20	i	-2	-7.7*	-4
COCC(=O)Nc1ccc(S(=O)(=O)N2CCCC2)cc1	11	-4	i	1	i	24
CCCN(C(=O)CCSc1ccc(F)cc1)c1c(N)n(Cc2ccccc2)c(=O)[nH]c1=O	13	26	i	1	i	22
CC(=O)N1[C@@H]2CC3C4CC=C5C[C@@H](O)CC[C@]5(C)C4CC[C@]3(C)[C@@]21C(C)=O (some centres undefined)	49	101	i	0	i	40
COc1ccc(C(=O)N2c3cc4c(cc3C(C)=CC2(C)C)OCO4)cc1	nt	6	nt	nt	nt	26*
CCCCN(C(=O)c1cc(Cl)nc2ccccc12)c1c(N)n(CCCC)c(=O)[nH]c1=O	18	5	i	0	i	nt
CCc1cc(=O)oc2cc(OC(C)=O)cc(OC(C)=O)c12	10	-16	i	0	i	27*
CN(CC(=O)Nc1ccccc1Br)C(=O)c1cc(S(=O)(=O)N(C)C)ccc1N1CCCC1	3	32	i	0	i	nt
CCCOc1ccc(/C(O)=C2/C(=O)C(=O)N(CCOC)C2c2cccnc2)cc1 (centres undefined)	11	-11	i	0	i	31*
c1cc2c(c(NCc3ccncc3)c1)CCCC2	3	47	i	0	i	38*
CCOc1ccc(OCCSc2ccc(S(=O)(=O)N3CCN(C)CC3)cn2)cc1	43	295*	nt	2	nt	nt
O=C(NCCCl)NNc1c(Cl)cc(Cl)cc1Cl	11	-2	i	0	i	31*
C[C@H]1C(=O)N(C)CCN1Cc1cn(C)nc1-c1ccc(Oc2ccccc2)cc1	2	2	i	0	i	3
O=C(N/N=C/c1ccc(F)cc1)c1ccccc1	-1	6	i	-9	i	32*
CCc1nnc(NC(=O)CSc2nc(-c3ccccc3)cc(-c3ccc(F)cc3)c2C#N)s1	7	-9	i	7.1*	i	-2
COc1ccc(CN2CCN(CCc3ccccc3)C(CCO)C2)cc1Cn1cncn1 (centres undefined)	-14	11	i	1	i	0
COc1ccc(C(=O)N/N=C(\C)CC(=O)Nc2cccc(C(F)(F)F)c2)cc1	16	-13	i	0	i	nt
SMILES	NLRP3 yeast inh	Mot1-301 SUMO	CHT allo act	Bfl-1 A1 inh	CHT inh	NALP1 inh
Cc1cc(C)n(CCN(C)C(=O)C2CCC(=O)N(CCc3cccc(F)c3)C2)n1 (centres undefined)	9	0	i	1	i	26
CSc1ncccc1C(=O)OCC(=O)NCc1ccc2c(c1)OCO2	8	294*	i	0	i	4
CC(=O)c1cccc(OCc2cc(C(=O)N(C)Cc3cnccn3)no2)c1	18	-8	i	-1	i	9
CCCCn1c(N)c(N(CCOC)C(=O)c2cc(C)oc2C)c(=O)[nH]c1=O	22	23	i	1	i	nt
Cc1cccc[n+]1CC(=O)c1ccc(NC(=O)c2ccccc2)cc1	7	317*	i	2	i	14
CCc1nc(N2CCN(C(=O)CCl)CC2)c2c3c(sc2n1)CC(C)CC3 (centres undefined)	24	18	i	0	i	40*
CCC(C)(O)c1[nH]c2ccc(C(=O)OC)cc2c1C (centres undefined)	3	2	i	1	i	24
O=C(NNC(=O)c1cccnc1)Nc1ccc(Cl)c(Cl)c1	8	186	i	0	i	-10
CCN(CC(=O)Nc1ccc2c(c1)OCCO2)S(=O)(=O)c1ccc(F)cc1	15	7	i	0	i	0
O=C(NC1CCCCC1)C(c1ccc(F)cc1)N(Cc1ccccc1)C(=O)CN1C(=O)c2ccccc2S1(=O)=O (centres undefined)	-12	-3	i	-1	i	10
COc1ccc(C(=O)N[C@H](C(=O)Nc2ccc(S(=O)(=O)N3CCOCC3)cc2)C(C)C)cc1	-13	339*	i	1	i	nt
N=c1n(CCN2CCCCC2)c2ccccc2n1CC(O)c1ccco1 (centres undefined)	5	202	i	1	i	9
c1ccc(-c2nnc(OCCN3CCOCC3)c3ccccc23)cc1	2	0	i	0	i	42*
Cc1ccc2cc(CN(C(=O)c3ccncc3)C(C)C)c(=O)[nH]c2c1	3	306*	i	1	i	-11
O=C(c1ccccc1)c1c[nH]c(C(=O)NNc2ccccc2)c1	17	404*	i	0	i	10
COc1ccc(CCN2CCCC(CN(C)Cc3cc(Cl)c(O)c(OC)c3)C2)cc1 (centres undefined)	20	22	i	1	i	-2
CCCOP(=O)(c1ccc(N(C)C)cc1)C(O)c1ccc(N(C)C)cc1 (centres undefined)	-3	29	i	1	i	7
CCOc1c(OC(C)=O)ccc(/C=C2\N=C(SCC)SC2=O)c1[N+](=O)[O-]	19	-2	i	1	-5.8*	14
O=C1C(Nc2ccccc2)=C(N2CCCCC2)C(=O)c2ccccc21	26	245	i	-1	i	4
CC(C)NC(=O)CC(c1ccccc1)c1cc(Br)ccc1O (centres undefined)	1	-13	i	1	i	40*
O=C(COC(=O)CCC1CCCC1)Nc1ccc(F)cc1	-3	11	nt	-2	nt	nt
Cc1ccc2c(c1)[C@H]1[C@H](CO2)[C@H](c2ccccc2)[C@]2(C)C(=O)Nc3ccccc3C(=O)N12	-2	341*	nt	0	nt	nt
